Our source for the composite z-score and z-score values is PubChem BioAssay.

One assay deals with XIP peptide (Xip251-270). Nature of the assay: small-molecule binders of XIP peptide, primary screen, biochemical, small-molecule microarray, fluorescence 635/667 nm, 0.5 µg/mL protein (AID 1183). The following applies: small-molecule microarray binding, fluorescence 635 nm; higher = more signal.
Regarding `C=CC[C@]1(C(=O)NCCCOC)N=C(c2ccc(OCCCO)cc2)O[C@H]1c1ccccc1CN=[N+]=[N-]`, the composite z-score was 0.763.

Turning to `COc1cc(C(O)C2C=CC3C(=O)NC(=O)C3N2Nc2ccccn2)cc(OC)c1OC` (centres undefined), the composite z-score worked out at 0.405.

Regarding `[N-]=[N+]=NCc1ccccc1C[C@]1(C(=O)N2CCCCC2)N=C(c2ccc(OCCCO)cc2)O[C@H]1c1ccccc1N=[N+]=[N-]`, the composite z-score worked out at 0.694.

Regarding `COC(=O)C(CC#Cc1ccc2c(c1)[C@]1(C(=O)N2)[C@H](c2ccc(OCCO)cc2)N2[C@H](c3ccccc3)[C@H](c3ccccc3)OC(=O)[C@H]2[C@@H]1C(=O)N1CCc2cc(OC)c(OC)cc2C1)C(=O)OC`, the composite z-score was 0.78.

Regarding `C=CCOC(=O)[C@H]1[C@@H]2C(=O)O[C@@H](c3ccccc3)[C@@H](c3ccccc3)N2[C@@H](c2ccc(OCCOC(=O)[C@@H]3C[C@@H]4C(=O)N[C@@H](CCCCNC(C)=O)C(=O)N4[C@@H]3c3ccc(O)cc3)cc2)[C@]12C(=O)Nc1ccccc12`, the composite z-score worked out at 0.818.

Regarding `O=C1C[C@@](C(=O)NC2CC2)(c2ccc([N+](=O)[O-])cc2)[C@@H](c2ccc(CO)cc2I)N1C1CCCCC1`, the composite z-score turned out to be 0.693.

Consider `O=C(NCCO)C1=C[C@H](Oc2ccccc2I)[C@@H](O)[C@H](N(Cc2ccco2)C(=O)Cc2ccccc2)C1`, for which the composite z-score was -1.13.

Take `C=CCN1C(=O)[C@]2(O[C@H](CCn3cc([C@H](O)c4ccccc4)nn3)[C@@H]([Si](C)(C)c3ccc(OC)cc3)[C@@H]2C)c2cc(N3CCC3=O)ccc21`: the composite z-score turned out to be 0.128.

Regarding `CC(C)NC(=O)[C@@H]1c2ccccc2C(=O)N(C2Cc3ccccc3C2)[C@H]1c1ccc(CO)cc1`, the composite z-score amounted to 0.787.

For the molecule `NC(=O)N1C(=O)C2C(C1=O)C1C=C(c3ccc(CO)cc3)C2C(c2cccs2)N1Cc1cccc(OC(F)(F)F)c1` (centres undefined), the composite z-score is -0.814.

With `CC(C)NC(=O)[C@@]1(C)c2ccccc2C(=O)N(Cc2cc(C(F)(F)F)cc(C(F)(F)F)c2)[C@H]1c1ccc(CO)cc1`, the composite z-score came to 0.427.

Regarding `COC(=O)[C@@]1(Cc2ccc(OC)cc2)[C@H]2c3cc(C(=O)N(C)C)n(C)c3C[C@H]2CN1C(=O)c1ccccc1`, the composite z-score is 0.764.

Regarding `CN1C(=O)C2C=CC(C(O)C#Cc3ccccc3)N(N3CCCCC3)C2C1=O` (centres undefined), the composite z-score amounted to 0.84.

As for `COC(=O)C(CC#Cc1ccc2c(c1)[C@]1(C(=O)N2)[C@H](C(=O)Nc2nc3ccccc3s2)[C@H]2C(=O)O[C@H](c3ccccc3)[C@H](c3ccccc3)N2[C@@H]1c1ccccc1OCCO)C(=O)OC`, the composite z-score is 0.815.

As to `COCCOC(=O)N1C(=O)[C@@]2(c3cc(C#CC4(O)CCCCCC4)ccc31)[C@H](c1ccc(OCCO)cc1)N1[C@H](c3ccccc3)[C@H](c3ccccc3)OC(=O)[C@H]1[C@@H]2C(=O)N1CCN(c2ncccn2)CC1`, the composite z-score turned out to be 0.61.

As to `C=C(C)[C@@H]1CC=C(C(O)C2C=CC3C(=O)N(c4ccccc4)C(=O)C3N2Nc2ccccc2)CC1` (some centres undefined), the composite z-score worked out at 0.717.

With `COC(=O)[C@@]1(Cc2ccc(OC)cc2)[C@H]2c3cc(C(=O)N(C)C)n(Cc4ccccn4)c3C[C@H]2CN1C(=O)c1ccccc1`, the composite z-score was -0.765.

Turning to `NC(=O)NCC#Cc1ccc2c(c1)[C@]1(C(=O)N2)[C@H](c2ccccc2OCCO)N2[C@H](c3ccccc3)[C@H](c3ccccc3)OC(=O)[C@H]2[C@@H]1C(=O)Nc1nc2ccccc2s1`, the composite z-score was found to be 0.324.

In the case of `COC(=O)[C@@]1(Cc2ccc(OC)cc2)[C@H]2c3cc(C(=O)N(C)C)n(CCc4ccccn4)c3C[C@H]2CN1C(=O)c1ccccc1`, the composite z-score is -0.7.

For the molecule `[N-]=[N+]=NCc1ccccc1[C@@H]1OC(c2ccc(OCCCO)cc2)=N[C@]1(Cc1ccccc1)C(N)=O`, the composite z-score stood at 0.689.

As to `CC#CC(=O)Oc1ccccc1C=CC(=O)OCC`, the composite z-score is 0.106.

As for `CCCC[C@@H]1C[C@H]1[C@@H](NC(=O)c1ccco1)c1ccc(-c2ccccc2)cc1`, the composite z-score was -0.321.

As to `CC(C)CNC(=O)[C@@]1(Cc2ccccc2I)c2ccccc2C(=O)N(C2CCCCC2)[C@H]1c1ccc(CO)cc1`, the composite z-score amounted to 0.696.

In the case of `COc1cc2c(cc1O)C(C1CC1)N(Cc1sc3ccccc3c1Cl)CC2` (centres undefined), the composite z-score came to 0.637.

Tested on in the next assay: not listed separately
The assay can be described thus: Plasmodium falciparum growth inhibition, primary screen, strain 3D7, DAPI fluorescence, 100 nL (AID 1184).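 Also: parasites grown inside human red blood cells in medium with human serum.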 The following applies: P. falciparum 3D7 growth, 3 d, higher = more signal.
Molecule `NCCCCCNC(=O)[C@@H]1C[C@@H]2C(=O)N[C@@H](Cc3ccccc3)C(=O)N2[C@@H]1c1ccc(O)cc1` registered a z-score of 1.35.

`CN(C)CCCCCCNC(=O)[C@@H]1C[C@@H]2C(=O)N[C@@H](Cc3ccccc3)C(=O)N2[C@@H]1c1ccc(O)cc1` had a z-score of -1.19.

As for `C=CC[C@]1(C(=O)NCc2ccccc2)N=C(c2ccc(OCCCO)cc2)O[C@H]1c1ccccc1N=[N+]=[N-]`, the z-score is -2.18.

Take `CC(C)N1C(=O)[C@@]2(Cc3ccccc31)c1ccccc1C(=O)N(Cc1ccccc1Cl)[C@H]2c1ccc(CO)cc1`: the z-score is -0.113.

`C=CCNC(=O)[C@@H]1[C@H]2C(=O)O[C@H](c3ccccc3)[C@H](c3ccccc3)N2[C@H](c2ccccc2OCCO)[C@@]12C(=O)N(C(=O)OCCOC)c1ccccc12` came in with a z-score of -1.16.

`C=C(COC)/C(=C/C[C@H](OC(C)=O)c1ccc(CO)o1)c1cc(C(=O)OC)ccc1OC`: the z-score is -2.07.

`O=C1NC(=O)C2C1C=CC(C(O)c1cc(C(F)(F)F)cc(C(F)(F)F)c1)N2Nc1ccccn1` (centres undefined): the z-score was -0.352.

`OCCCC1=CC(c2cccs2)N(Cc2cc3c(cc2Br)OCO3)CC1` (centres undefined) yielded a z-score of -1.82.

Molecule `C[C@H]1NC(=O)[C@@]23C(=O)N[C@@H](Cc4ccccc4)C2[C@H](C)[C@@]2(C)O[C@H]2C3/C=C/C/C=C\CNC(=O)[C@@H]2CCCN2C1=O` (some centres undefined) came in with a z-score of 0.91.

As to `COC(=O)[C@@]1(Cc2ccc(OC)cc2)[C@H]2c3cc(C(=O)N(C)C)n(Cc4ccc(S(C)(=O)=O)cc4)c3C[C@H]2CN1C(=O)c1ccccc1`, the z-score is -0.0665.

The molecule `O=C1c2ccccc2[C@](Cc2ccccc2I)(C(=O)NCC(F)(F)F)[C@H](c2ccc(CO)cc2)N1Cc1ccccc1Cl` had a z-score of -0.562.

In the case of `C=CC[C@]1(C(=O)NCCCOC)N=C(c2ccc(OCCCO)cc2)O[C@H]1c1ccccc1CN=[N+]=[N-]`, the z-score was -2.52.

Molecule `COc1cc(C(O)C2C=CC3C(=O)NC(=O)C3N2Nc2ccccn2)cc(OC)c1OC` (centres undefined) returned a z-score of 1.26.

`[N-]=[N+]=NCc1ccccc1C[C@]1(C(=O)N2CCCCC2)N=C(c2ccc(OCCCO)cc2)O[C@H]1c1ccccc1N=[N+]=[N-]` yielded a z-score of -1.95.

Turning to `COC(=O)C(CC#Cc1ccc2c(c1)[C@]1(C(=O)N2)[C@H](c2ccc(OCCO)cc2)N2[C@H](c3ccccc3)[C@H](c3ccccc3)OC(=O)[C@H]2[C@@H]1C(=O)N1CCc2cc(OC)c(OC)cc2C1)C(=O)OC`, the z-score was -2.

Take `C=CCOC(=O)[C@H]1[C@@H]2C(=O)O[C@@H](c3ccccc3)[C@@H](c3ccccc3)N2[C@@H](c2ccc(OCCOC(=O)[C@@H]3C[C@@H]4C(=O)N[C@@H](CCCCNC(C)=O)C(=O)N4[C@@H]3c3ccc(O)cc3)cc2)[C@]12C(=O)Nc1ccccc12`: the z-score is -1.8.

The molecule `O=C1C[C@@](C(=O)NC2CC2)(c2ccc([N+](=O)[O-])cc2)[C@@H](c2ccc(CO)cc2I)N1C1CCCCC1` yielded a z-score of -1.28.

Take `O=C(NCCO)C1=C[C@H](Oc2ccccc2I)[C@@H](O)[C@H](N(Cc2ccco2)C(=O)Cc2ccccc2)C1`: the z-score was -1.32.

For `C=CCN1C(=O)[C@]2(O[C@H](CCn3cc([C@H](O)c4ccccc4)nn3)[C@@H]([Si](C)(C)c3ccc(OC)cc3)[C@@H]2C)c2cc(N3CCC3=O)ccc21`, the z-score is -2.89.

For the molecule `CC(C)NC(=O)[C@@H]1c2ccccc2C(=O)N(C2Cc3ccccc3C2)[C@H]1c1ccc(CO)cc1`, the z-score was -0.826.

`NC(=O)N1C(=O)C2C(C1=O)C1C=C(c3ccc(CO)cc3)C2C(c2cccs2)N1Cc1cccc(OC(F)(F)F)c1` (centres undefined) came in with a z-score of -2.86.

`CC(C)NC(=O)[C@@]1(C)c2ccccc2C(=O)N(Cc2cc(C(F)(F)F)cc(C(F)(F)F)c2)[C@H]1c1ccc(CO)cc1` had a z-score of -1.54.

The molecule `COC(=O)[C@@]1(Cc2ccc(OC)cc2)[C@H]2c3cc(C(=O)N(C)C)n(C)c3C[C@H]2CN1C(=O)c1ccccc1` showed a z-score of -1.4.

Consider `CN1C(=O)C2C=CC(C(O)C#Cc3ccccc3)N(N3CCCCC3)C2C1=O` (centres undefined), for which the z-score is -0.254.

Turning to `COC(=O)C(CC#Cc1ccc2c(c1)[C@]1(C(=O)N2)[C@H](C(=O)Nc2nc3ccccc3s2)[C@H]2C(=O)O[C@H](c3ccccc3)[C@H](c3ccccc3)N2[C@@H]1c1ccccc1OCCO)C(=O)OC`, the z-score is -2.02.

In the case of `COCCOC(=O)N1C(=O)[C@@]2(c3cc(C#CC4(O)CCCCCC4)ccc31)[C@H](c1ccc(OCCO)cc1)N1[C@H](c3ccccc3)[C@H](c3ccccc3)OC(=O)[C@H]1[C@@H]2C(=O)N1CCN(c2ncccn2)CC1`, the z-score is -2.06.

Regarding `C=C(C)[C@@H]1CC=C(C(O)C2C=CC3C(=O)N(c4ccccc4)C(=O)C3N2Nc2ccccc2)CC1` (some centres undefined), the z-score amounted to 0.759.

Turning to `COC(=O)[C@@]1(Cc2ccc(OC)cc2)[C@H]2c3cc(C(=O)N(C)C)n(Cc4ccccn4)c3C[C@H]2CN1C(=O)c1ccccc1`, the z-score is -1.54.

Turning to `NC(=O)NCC#Cc1ccc2c(c1)[C@]1(C(=O)N2)[C@H](c2ccccc2OCCO)N2[C@H](c3ccccc3)[C@H](c3ccccc3)OC(=O)[C@H]2[C@@H]1C(=O)Nc1nc2ccccc2s1`, the z-score is -1.89.

For `COC(=O)[C@@]1(Cc2ccc(OC)cc2)[C@H]2c3cc(C(=O)N(C)C)n(CCc4ccccn4)c3C[C@H]2CN1C(=O)c1ccccc1`, the z-score is -1.52.

Turning to `[N-]=[N+]=NCc1ccccc1[C@@H]1OC(c2ccc(OCCCO)cc2)=N[C@]1(Cc1ccccc1)C(N)=O`, the z-score is -2.13.

In turn, `CC#CC(=O)Oc1ccccc1C=CC(=O)OCC` registered a z-score of -0.418.

The molecule `CCCC[C@@H]1C[C@H]1[C@@H](NC(=O)c1ccco1)c1ccc(-c2ccccc2)cc1` registered a z-score of -0.937.

As for `CC(C)CNC(=O)[C@@]1(Cc2ccccc2I)c2ccccc2C(=O)N(C2CCCCC2)[C@H]1c1ccc(CO)cc1`, the z-score was -1.15.

Regarding `COc1cc2c(cc1O)C(C1CC1)N(Cc1sc3ccccc3c1Cl)CC2` (centres undefined), the z-score was -1.23.
